The entries come from a sample that favours hits as a whole.
VP16 counter = VP16 counterscreen qHTS for inhibitors of ROR gamma transcriptional activity | Drosophila S2 Gal4-VP16 UAS-luciferase, luminescence, 20 h | Potency, µM (doses to about 53.6 µM), actives largely listed as inhibitors | 310,000 compounds, 3.5% hits | AID 2546, 2010;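 also: Gal4-VP16 expression switched on by copper sulfate through the metallothionein promoter; nearly all actives have a fitted effect of over 50% in size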
RORg inh = qHTS for inhibitors of ROR gamma transcriptional activity | Nuclear receptor ROR-gamma (Mus musculus), P51450 | Drosophila S2 Gal4-RORgamma UAS-luciferase reporter, 20 h | Potency, µM (highest dose often 53.6 µM), most hits filed as inhibitors | 310,000 compounds, 5.4% hits | AID 2551, 2010; also: nearly all actives have a fitted effect of over 60% in size
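In this cell-based reporter format, copper sulfate (700 uM final) drives Gal4–ROR gamma fusion expression from a metallothionein promoter in Drosophila Schneider cells; compounds preincubated 1 hr, reporter read after 20 hr at ambient temperature.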
Giardia killer = Small Molecules that selectively kill Giardia lamblia: qHTS | Giardia lamblia trophozoite viability | activity change, % at 7.66 µM, hits read low | 340,000 compounds, 0.15% hits; in the data active = activity change below about -80%; inconclusive = between about -30% and that limit;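 also: parasites exposed to compound for two days anaerobically before the ATP read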
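Giardia trophozoites, 100 cells per well, were exposed to compounds for 48 hrs at 37 deg C under anaerobic conditions; viability was then read as ATP content by bioluminescence after 15-30 min at room temperature.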
Integrin act MD = qHTS for Activators of Integrin-Mediated Alleviation for Muscular Dystrophy; alpha7betagal myoblasts, beta-gal FDG fluorescence, 48 h; Potency, µM (highest dose often 38.3 µM), usual class: activators; 350,000 compounds, 0.064% hits; also: nearly all actives have a fitted effect of over 60% in size
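Alpha7betagal+/- myoblasts (passage 13) were plated 16-24 hr, then exposed to compounds (1:260 dilution of DMSO stock) for 48 hours at 37C. After MPER lysis, β-galactosidase reporter activity was read as FDG fluorescence (ex 480/em 540) after 30 minutes.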
ERG-DNA inh = qHTS for Small Molecule Inhibitors of the ERG Ets/DNA interaction | Transcriptional regulator ERG (Homo sapiens), P11308 | fluorescence polarization, His-ERG Ets domain / labelled DNA | Potency, µM (top dose mostly 76.9 µM), actives largely listed as inhibitors | 370,000 compounds, 0.028% hits; active = well fitted inhibition curve with a large enough effect in the polarisation, with a control signal flat; inconclusive = small, poorly fitted or top-dose-only effect, or effect the other way, or a change in a side signal; inactive = no such curve, though single readings can be large or run the other way; the % refers to the polarisation;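 also: polarization taken with two DNA probes labelled with fluorescein and Texas red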
Target sequence (P11308 whole entry, looked up, the tested form may be a part): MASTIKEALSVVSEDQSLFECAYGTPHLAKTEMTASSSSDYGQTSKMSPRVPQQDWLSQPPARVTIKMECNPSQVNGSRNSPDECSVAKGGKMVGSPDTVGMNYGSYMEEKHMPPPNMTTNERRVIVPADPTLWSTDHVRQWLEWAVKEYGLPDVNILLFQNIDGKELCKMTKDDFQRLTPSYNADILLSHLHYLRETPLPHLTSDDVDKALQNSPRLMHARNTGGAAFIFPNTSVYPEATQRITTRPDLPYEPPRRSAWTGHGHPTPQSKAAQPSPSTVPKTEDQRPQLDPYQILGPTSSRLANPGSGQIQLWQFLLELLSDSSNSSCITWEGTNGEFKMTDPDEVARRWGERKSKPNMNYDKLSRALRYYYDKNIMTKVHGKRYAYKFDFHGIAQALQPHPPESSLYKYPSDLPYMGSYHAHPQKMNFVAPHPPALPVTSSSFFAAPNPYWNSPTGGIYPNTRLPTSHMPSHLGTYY
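His-tagged ERG Ets domain (1 uM in the protein solution; 300mM KCl, 50mM Tris-HCl, 1mM EDTA, 1mM DTT, pH 7.5) received compound, then a probe mix of 5 nM fluorescein-DNA and 100nM Texas-615-DNA. Fluorescence polarization was read for both dyes.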
Hits are given with their value; 0 = inactive; ? = inconclusive; - = no result shown; [ ] = remark or other dose. Unless noted, calls follow the shape of the dose curve; as a rule, active = well fitted curve in the direction sought with a large enough effect; inconclusive = small, poorly fitted or top-dose-only effect, or another doubt; inactive = no such curve, though single readings can be large; an effect the other way counts as inactive or inconclusive.

SMILES	VP16 counter	RORg inh	Giardia killer	Integrin act MD	ERG-DNA inh
Cc1cc(C)c2c(=O)cc(C(=O)Nc3c(C)n(C)n(-c4ccccc4)c3=O)oc2c1	-	-	-	-	0
O=C(CSc1cc(Cl)ccc1Cl)NCCN1C(=O)CSC1=O	-	-	0	0	0
Cc1cccc(NC(=S)NNC(=O)c2cc3c(s2)CCC(C)C3)c1C (centres undefined)	?	17.8µM	0	0	0
Cc1ccc(-n2c(Cc3noc4ccccc34)n[nH]c2=S)cc1	0	0	0	0	?
COc1ccc(C(O)c2nc3ccccc3n2C)cc1OC (centres undefined)	6.31µM	0	0	0	0
C=CCNc1nc(Cl)nc(Nc2ccc(OCC)cc2)n1	0	0	0	0	0
Cc1ccc(NCc2ccc(O)c3ncccc23)cc1	1.8µM	1µM	0	0	0
CCC(C)NC(=O)c1cccc(OCc2c(C)noc2C)c1 (centres undefined)	0	0	0	0	0
CCCN(Cc1ccccc1)C(=S)Nc1ccc(OCC)cc1	0	10µM	0	0	0
COc1ccc(/C=N/NC(=O)c2ccc(CSc3nc(C)cc(C)n3)cc2)cc1O	0	0	0	0	0
C#CCn1c(=NC(=O)c2ccc(S(=O)(=O)N3CCc4ccccc4C3)cc2)sc2cc(S(N)(=O)=O)ccc21	10µM	11.2µM	0	0	0
CCNC(=S)NNC(=O)c1ccccn1	?	8.9µM	0	0	0
O=c1c2c([N+](=O)[O-])cc([N+](=O)[O-])cc2sn1-c1ccc(Br)cc1	10µM	8.9µM	0	0	0
O=C(O)c1ccc(Nc2nc3ccccc3nc2NS(=O)(=O)c2ccc(F)cc2)cc1	0	0	0	0	0
c1ccc(CNc2nc(-c3ccccn3)nc3ccccc23)cc1	3.5µM	2.5µM	0	0	0
Cc1ccccc1C(=O)O/N=C/c1c(N2CCOCC2)n(C)c2ccccc12	2.82µM	1µM	0	0	0
CCN(CC)CCNC(=O)c1ccc(NC(=O)c2ccc(F)cc2)cc1	0	0	0	?	0
O=C(CNC(=O)c1ccc(F)cc1)N/N=C/c1cc(Br)ccc1OC(=O)/C=C/c1ccco1	?	5µM	0	0	0
Cc1onc(-c2ccccc2Cl)c1C(=O)NC(=S)Nc1ccc(C(C)C)cc1	?	1.78µM	0	0	0
COC(=O)C/C=C1\c2ccc3c(c2[C@@H](OC)[C@@H]1C)OCO3	0	0	-	-	-
CN(CC(=O)Nc1ccccc1Br)C(=O)c1ccc(-c2ccc(Cl)cc2)o1	5.6µM	?	0	0	0
Cc1ccc(NC(=O)CSCn2nnc3c(=O)[nH]c(Cc4ccc(F)cc4)nc32)c(C)c1	-	-	-	-	0
CN(C(=O)CCc1nnc(CCCCc2ccccc2)o1)C1CC(C)(C)NC(C)(C)C1	4.5µM	2µM	0	0	0
CCNC(=S)Nc1ccc(Cc2ccncc2)cc1	0	0	0	0	0
CCc1c(C)sc2c1CCN(C(=O)Nc1ccc(F)c(Cl)c1)C2c1ccc(F)cc1 (centres undefined)	-	-	-	-	0
SMILES	VP16 counter	RORg inh	Giardia killer	Integrin act MD	ERG-DNA inh
O=C(CCC1N=C2c3ccccc3N=C(SCc3ccc(Cl)cc3)N2C1=O)NC1CCCCC1 (centres undefined)	-	-	-	-	0
Cc1ccc(NC(=S)NC(=O)c2c(-c3ccccc3Cl)noc2C)cc1	11.2µM	3.98µM	0	0	0
COC(=O)CN1C(c2ccccc2)=Nc2ccc(Cl)cc2C1c1ccccc1 (centres undefined)	0	13µM	0	0	0
CCCn1nnc(NC(=O)c2ccc3ccccc3c2)n1	0[10 µM]	0	0	0	0
CCOc1ccc(N=Nc2ccc(N)cc2N)cc1	10µM	8.91µM	-	-	-
Nc1c(-c2ccccc2)cnn1-c1ccc(C(=O)O)cc1	?	10µM	0	0[7.66 µM]	0
Cc1ccc(-n2c3nc(=O)n(C)c(=O)c-3cc3ccccc32)cc1	0	0	0	?	0
Nc1ccc(C(=O)N2N=C(c3ccc(F)cc3)CC2(O)C(F)(F)F)cc1 (centres undefined)	0	?	0	0	0
O=C(CCl)N(c1ccccc1)c1ccccc1	?	14.1µM	0	0	0
O=C(N=C1N=C2C=CC=CN2Cc2ccccc21)c1ccc(S(=O)(=O)N2CCOCC2)cc1	0	0	0	0	0
Cc1ccc(NC(=O)c2csc(-c3ccccc3)c2C)cc1	2µM	2µM	?	0	0
Cc1c(C(=O)NCc2ccc3c(c2)cc(C)n3C)cccc1[N+](=O)[O-]	0	0	0	0	28µM
COc1ccc(CCN=C(N)NS(=O)(=O)c2ccc3ccccc3c2)cc1	0	?	0	0	0
CCOc1cc(Br)cc(C2NC(=O)c3c(sc4c3CCN(C)C4)N2)c1O (centres undefined)	-	-	-	-	0
CC(=O)Nc1ccccc1/C=C/c1ccc2c(C)cc(C)c(O)c2n1	7.9µM	7.9µM	0	0	0
CNc1cc([N+](=O)[O-])ccc1OCc1ccccc1	0	0	0	4.5µM	0
Cc1cc(C)nc(SCc2n[nH]c(=S)n2C)n1	0	0	0	0	0
CCOc1ccccc1NC(=S)N(CCCN1CCOCC1)Cc1cn(C)c2ccccc12	?	11µM	0	0	0
O=C(CN1CCN(C(=O)c2ccccc2)CC1)Nc1ncc(Br)cc1Br	0	0	0	0	0
N/C(=N\c1nc2ccccc2o1)NC(=O)c1cccc(Br)c1	0	0	0	0	?
CC(c1ccncn1)N(C)Cc1nc(Cc2ccccc2F)no1 (centres undefined)	0	0	0	0	0
Cc1cccc(NC(=O)CN2C(=O)N/C(=C/c3ccc(C)o3)C2=O)c1	18µM	?	0	0	-
C/C(Cn1nnc([N+](=O)[O-])n1)=N\NC(=O)c1ccccc1O	?	5.6µM	0	0	0
CCSc1nc2sc3c(c2c(=O)[nH]1)CC(C)(CC)OC3 (centres undefined)	0	0	0	0[7.66 µM]	0
CCC(C)c1nc2ccsc2c(N2CCOC2=O)c1-c1ccccc1 (centres undefined)	-	-	0	0	0
N#Cc1cccc(-c2nccc(-n3ccnc3)n2)c1	0	?	-	-	-
C/C(=N\Nc1nc(C(C)(C)C)cs1)c1ccccc1	-	-	0	0	0
CCN1c2ccccc2-c2nc(SCC(=O)NCc3ccc(C)cc3)ncc2S1(=O)=O	-	-	-	-	0

From PubChem BioAssay
